POLB inh: qHTS Assay for Inhibitors of DNA Polymerase Beta; P06746; Pol beta primer extension/strand displacement, fluorescence kinetic; Potency, µM (highest dose often 114 µM), inactives show at the highest dose activity change, negative = inhibition, usual class: inhibitors; 1.3% of 340,000 active; AID 485314, 2010; note: potency is the fitted concentration of half-maximal effect; % is set by controls: 0 for no effect and ±100 for the full control effect
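10 nM enzyme + cpd, 15 min RT; start with substrate 50 nM final; read 0 min and after 10 min RT. Corrected, normalized data; 4-parameter Hill curve fit.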
Pol kappa inh: qHTS for Inhibitors of Polymerase Kappa; DNA polymerase kappa (Homo sapiens), Q9UBT6; purified Pol kappa, fluorescent DNA synthesis assay, 10 min; Potency, µM (highest dose often 107 µM), for the others: at the highest dose activity, negative = inhibition, usual class: inhibitors; 0.53% of 400,000 active; AID 588579, 2011; note: potency is the fitted concentration of half-maximal effect; % is set by controls: 0 for no effect and ±100 for the full control effect
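Kinetic fluorescence readout at 0 and 10 min followed reaction start with substrate at 50 nM final. Beforehand, enzyme (10 nM Pol kappa) stood 15 min with compound at room temperature; buffer-only wells were negative controls.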
Pol iota inh: qHTS for Inhibitors of Polymerase Iota; Pol iota fluorescent replication assay, 10 min; Potency, µM (top dose mostly 115 µM), without a hit: top-dose activity, negative = inhibition, hits mostly inhibitors; 1% of 390,000 active; AID 588590, 2011; note: potency is the fitted concentration of half-maximal effect
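Pol iota at 10 nM preincubated 15 min with compounds at room temperature; reaction started with fluorescent substrate, 50 nM final. Fluorescence read kinetically at 0 and 10 min; buffer-only wells as negative control.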
WRN helicase inh: qHTS for Inhibitors of WRN Helicase | Bifunctional 3'-5' exonuclease/ATP-dependent helicase WRN (Homo sapiens), Q14191 | WRN helicase unwinding, fluorescent forked duplex, kinetic | Potency, µM (doses to about 114 µM), for inactives: at the top dose activity change, negative = inhibition, most hits filed as inhibitors | 0.46% of 360,000 active | AID 651768, 2012; note: potency is the fitted concentration of half-maximal effect; % is set by controls: 0 for no effect and ±100 for the full control effect; nearly all actives have a fitted effect of over 55% in size
Target sequence (Q14191 whole entry, looked up): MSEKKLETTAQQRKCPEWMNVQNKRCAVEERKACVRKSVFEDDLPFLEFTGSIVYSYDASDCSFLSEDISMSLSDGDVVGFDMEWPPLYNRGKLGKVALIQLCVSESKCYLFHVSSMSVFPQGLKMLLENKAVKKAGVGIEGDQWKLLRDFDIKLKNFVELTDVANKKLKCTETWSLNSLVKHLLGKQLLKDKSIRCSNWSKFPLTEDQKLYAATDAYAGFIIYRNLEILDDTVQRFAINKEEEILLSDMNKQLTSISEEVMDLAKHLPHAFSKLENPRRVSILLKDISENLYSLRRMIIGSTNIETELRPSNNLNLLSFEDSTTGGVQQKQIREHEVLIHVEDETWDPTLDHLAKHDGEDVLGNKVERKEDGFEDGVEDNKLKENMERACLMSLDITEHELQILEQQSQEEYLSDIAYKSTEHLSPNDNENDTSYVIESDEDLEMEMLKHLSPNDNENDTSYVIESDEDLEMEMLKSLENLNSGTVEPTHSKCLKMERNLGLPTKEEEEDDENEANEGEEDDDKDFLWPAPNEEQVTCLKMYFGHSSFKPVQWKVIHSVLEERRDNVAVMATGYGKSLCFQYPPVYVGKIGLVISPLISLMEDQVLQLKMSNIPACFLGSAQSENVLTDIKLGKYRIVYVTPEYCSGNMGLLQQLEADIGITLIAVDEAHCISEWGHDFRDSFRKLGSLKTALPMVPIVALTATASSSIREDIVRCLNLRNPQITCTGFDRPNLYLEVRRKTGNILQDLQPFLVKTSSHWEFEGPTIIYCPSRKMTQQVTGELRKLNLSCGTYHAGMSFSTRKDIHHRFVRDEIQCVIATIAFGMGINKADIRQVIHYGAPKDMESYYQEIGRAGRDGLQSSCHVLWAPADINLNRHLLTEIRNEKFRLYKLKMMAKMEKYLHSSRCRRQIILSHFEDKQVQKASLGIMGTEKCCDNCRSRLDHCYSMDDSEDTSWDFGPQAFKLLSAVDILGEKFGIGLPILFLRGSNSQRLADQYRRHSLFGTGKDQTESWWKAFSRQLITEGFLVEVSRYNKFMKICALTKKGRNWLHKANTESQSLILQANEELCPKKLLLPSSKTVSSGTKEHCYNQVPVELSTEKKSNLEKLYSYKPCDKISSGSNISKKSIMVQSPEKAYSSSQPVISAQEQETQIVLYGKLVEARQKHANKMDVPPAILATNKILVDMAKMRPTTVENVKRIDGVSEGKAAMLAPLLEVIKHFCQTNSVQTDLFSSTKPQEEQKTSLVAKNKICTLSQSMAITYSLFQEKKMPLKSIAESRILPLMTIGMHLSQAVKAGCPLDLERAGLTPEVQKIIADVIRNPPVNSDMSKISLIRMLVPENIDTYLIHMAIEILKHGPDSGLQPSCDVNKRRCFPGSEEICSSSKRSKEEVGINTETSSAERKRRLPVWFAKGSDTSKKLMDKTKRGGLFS
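Kinetic red-fluorescence monitoring (525/598 nm) tracks WRN helicase activity after 100 nM fluorophore-quencher forked duplex and 2 mM ATP are added to 20 nM enzyme pretreated 15 min at room temperature with compound.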
PI5P4Ka inh: qHTS for Inhibitors of phosphatidylinositol 5-phosphate 4-kinase (PI5P4K) | PI5P4Kalpha enzyme, ADP-Glo luminescence, 60 min; active compounds read low | 1.2% of 330,000 active | Phosphatidylinositol 5-phosphate 4-kinase type-2 alpha (Homo sapiens), P48426 | max response, %; active = max response of -50% or lower; inconclusive = between -30% and -50%; inactive = -30% or higher; note: value at the top dose of about 77 µM; % is set by controls: 0 for no effect and ±100 for the full control effect
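Single end-point luminescence (ADP-Glo) quantified ADP from PI5P4Kalpha turnover; ATP 5 microM final, 1 h at RT, 0.1% CHAPS and 0.28 mM EGTA in HEPES pH 7.4.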
POLH inh: qHTS for Inhibitors of Polymerase Eta. DNA polymerase eta (Homo sapiens), Q9Y253. recombinant Pol eta, fluorescent DNA replication assay. Potency, µM (series often up to 114 µM), for inactives: at the highest dose activity change, negative = inhibition, hits mostly inhibitors. 1.2% of 390,000 active; note: potency is the fitted concentration of half-maximal effect; % is set by controls: 0 for no effect and ±100 for the full control effect
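Pol eta at 10 nM preincubated with compounds 15 min at room temperature; reaction started with fluorescent substrate (50 nM final) and read kinetically at 0 and 10 min.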
An asterisk follows results filed as active; ? = inconclusive; . = no result given; [ ] = remark or other dose. The list is not random: actives were taken first. Their share in the collection is about 2.8%. Unless noted, calls come from the whole dose curve; as a rule, active = well fitted curve in the direction sought with a large enough effect; inconclusive = small, poorly fitted or top-dose-only effect, or another doubt; inactive = no such curve, though single readings can be large; an effect the other way counts as inactive or inconclusive.

SMILES	POLB inh	Pol kappa inh	Pol iota inh	WRN helicase inh	PI5P4Ka inh	POLH inh
O=C(CN1CCCc2ccccc21)NC(=O)NCc1ccco1	7%	-22%	3%	-5%	.	1%
CCCCNC(=O)COC(=O)c1c2c(nc3ccccc13)/C(=C\c1cccs1)CC2	.	?	?	1%[11.6 µM]	?	?
COc1cc(N=Nc2ccc(Br)cc2)cc(C=O)c1O	.	.	.	-1%	?	?
O=C(C[n+]1cccc2cc(Cl)ccc21)c1ccc(Br)cc1	.	-13%	40%	.	.	.
Cc1cc(C)n2cc(CSCc3ccco3)nc2n1	3%	-30%	?	?	2	?
CCOC(=O)c1ccc(N=c2ssnc2Cl)cc1	7%	4%	37%	22µM*	-79*	-3%
COc1cc(OC)c([N+](=O)[O-])cc1/C=N/NC(=O)c1ccncc1	19%	-37%	?	-1%[11.6 µM]	2	32µM*
COCCCn1c(=NC(=O)c2ccccc2)c(C#N)cc2c(=O)n3cccc(C)c3nc21	7%	-4%	183%	-26%	-7	-13%
Cn1cccc1CC(=O)N/N=C\c1ccccc1	0%	-6%	?	0%	-16	2%
COc1ccccc1NC(=O)c1cc2cc(Br)ccc2cc1O	22µM*	2%	-13%	-27%	?	?
Nc1c(C(=O)Nc2nc3ccccc3s2)sc2nc(-c3cccs3)ccc12	-123%	?	32µM*	?	.	89µM*
COCCCNS(=O)(=O)c1ccc(N2CCCCS2(=O)=O)cc1	0%	1%[60.1 µM]	17%	.	.	8%
CC[C@]12c3[nH]c4ccccc4c3CCN1C(=O)C(CC(=O)NCc1ccco1)C[C@@H]2C(=O)N1CCN(C(=O)c2ccco2)CC1 (stereo not given in full)	.	-14%	27%	-4%	0	1%
O=C1Nc2ccccc2C(=O)C1(Cl)Cc1ccccc1 (stereo not given)	25%	-3%	?	45µM*	-29	-18%
O=C(COC(=O)Cc1ccc(S(=O)(=O)N2CCOCC2)s1)NCc1ccccc1	0%	-21%	17%	-4%	-21	?
N#C/C(=C\c1ccc(N2CCOCC2)o1)c1nc2ccccc2[nH]1	?	?	-13%	50µM*	-20	?
Cc1ccc(C)n1C1CCS(=O)(=O)C1 (stereo not given)	5%	-6%	10%	7%	-1	2%
O=C(N/N=C/c1ccccc1)c1n[nH]c2c1CCCC2	-29%	-8%	87%	-1%[57.1 µM]	6	1%
COc1ccc(OC)c2c1C(=O)C(Cl)=C(Cl)C2=O	25%	-5%	69%	-30%[11.6 µM]	-102*	-16%
O=C(O)c1c2c(nc3ccc(S(=O)(=O)N4CCC(C(=O)N5CCCCC5)CC4)cc13)CCCC2	-2%	?	?	-12%[57.1 µM]	4	32µM*
COC(=O)/C=C/c1ccc2c(c1)OCO2	21%	-6%	10%	-4%	-1	-12%
O=C1COc2ccc(C(=O)COC(=O)/C=C/c3ccco3)cc2N1	.	?	45µM*	-13%	?	?
COCCn1c(NC(=S)NC(=O)C2CC2)cc(=O)[nH]c1=O	2%	0%	80%	?	-60*	-14%
CCc1nc2ccc(C(=O)N(CC)CC(=O)Nc3c(F)cccc3F)cc2nc1CC	.	-45%	?	-5%	-6	35µM*
CSc1ncc(C(=O)Nc2ccccc2C(=O)c2ccccc2)c(C)n1	-21%	-6%	-7%	.	.	-4%

Source: PubChem BioAssay (National Center for Advancing Translational Sciences (NCATS))
